Results filed as inconclusive are left out. Unmarked numbers belong to inactive results. Calls of active or inactive are those of the source. The call rests on the fitted dose curve; in most records, active means well fitted inhibition curve with a large enough effect; inconclusive means small, poorly fitted or top-dose-only effect; inactive means flat fitted curve, though single readings scatter.
Each compound was assayed against Voltage-gated inwardly rectifying potassium channel KCNH2 (Homo sapiens) (UniProt Q12809) (assay: qHTS Assay for Small Molecule Inhibitors of the Human hERG Channel Activity (AID 588834;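 further: lower thallium flux fluorescence means stronger hERG block; nearly all actives have a fitted effect of over 50% in size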; on activity change, negative = inhibition: top concentration of the series differs between compounds)). Details: U2OS BacMam hERG, FluxOR thallium flux fluorescence; series mostly up to 46.1 µM; activity change, negative = inhibition: at the top concentration.
Chain of Voltage-gated inwardly rectifying potassium channel KCNH2 (Homo sapiens) (Q12809 whole entry, looked up): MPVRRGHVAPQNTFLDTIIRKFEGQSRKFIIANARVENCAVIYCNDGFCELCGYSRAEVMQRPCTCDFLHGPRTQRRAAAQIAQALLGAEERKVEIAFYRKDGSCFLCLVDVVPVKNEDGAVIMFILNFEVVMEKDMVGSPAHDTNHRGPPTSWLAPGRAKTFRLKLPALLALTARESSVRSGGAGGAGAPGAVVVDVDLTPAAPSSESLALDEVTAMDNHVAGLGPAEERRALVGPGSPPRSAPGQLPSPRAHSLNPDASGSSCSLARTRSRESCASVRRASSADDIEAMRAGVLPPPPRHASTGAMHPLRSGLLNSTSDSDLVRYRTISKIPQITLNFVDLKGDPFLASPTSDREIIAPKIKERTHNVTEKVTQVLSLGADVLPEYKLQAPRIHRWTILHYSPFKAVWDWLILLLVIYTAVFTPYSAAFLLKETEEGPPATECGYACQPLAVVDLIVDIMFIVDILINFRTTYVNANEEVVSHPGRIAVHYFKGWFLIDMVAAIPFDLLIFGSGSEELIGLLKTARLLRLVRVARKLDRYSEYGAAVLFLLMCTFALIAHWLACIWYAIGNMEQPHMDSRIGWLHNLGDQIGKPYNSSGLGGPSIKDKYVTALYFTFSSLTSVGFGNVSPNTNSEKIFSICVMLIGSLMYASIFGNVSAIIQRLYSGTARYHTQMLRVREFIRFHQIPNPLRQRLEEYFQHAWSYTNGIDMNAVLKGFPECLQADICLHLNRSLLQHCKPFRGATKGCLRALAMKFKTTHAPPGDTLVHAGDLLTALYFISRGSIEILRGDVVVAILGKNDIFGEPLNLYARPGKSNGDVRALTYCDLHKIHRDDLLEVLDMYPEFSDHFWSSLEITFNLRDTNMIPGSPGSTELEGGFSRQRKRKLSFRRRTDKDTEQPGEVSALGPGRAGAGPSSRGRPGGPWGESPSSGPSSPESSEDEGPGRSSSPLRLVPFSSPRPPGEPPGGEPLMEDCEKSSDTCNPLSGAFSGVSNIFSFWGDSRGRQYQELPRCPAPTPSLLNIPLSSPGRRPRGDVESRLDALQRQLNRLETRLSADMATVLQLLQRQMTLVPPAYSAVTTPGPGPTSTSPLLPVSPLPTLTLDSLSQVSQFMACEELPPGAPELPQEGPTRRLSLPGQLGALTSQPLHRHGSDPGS
Outline: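 Thallium serves as surrogate for K+ influx through BacMam-delivered hERG in U2OS cells. Compounds are added for about 10 minutes after dye loading; stimulation buffer then starts flux, monitored kinetically on FDSS.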
On the % scale 0 is the no-effect control and ±100 the full control effect; potency means the concentration at half of the fitted maximal effect.

First: CCOC(=O)[C@H](CS)NCCN[C@@H](CS)C(=O)OCC
Second: CCOC(=O)[C@@H](N)CS
The “activity change, negative = inhibition” value of the first is higher: 18.2% for the first, 2.07% for the second.

Compared with `CN[C@@H]1[C@H](O[C@H]2[C@H](O[C@H]3[C@H](O)[C@@H](O)[C@H](N=C(N)N)[C@@H](O)[C@@H]3N=C(N)N)O[C@@H](C)[C@]2(O)C=O)O[C@@H](CO)[C@H](O)[C@H]1O`, `CCN(CC)CCOC[C@H]1O[C@@H](O)[C@H](OCCN(CC)CC)[C@@H](O)[C@@H]1O` is lower in “activity change, negative = inhibition” value: 7.68% for the first, 3.03% for the second.

Going from `Cc1nc(NS(=O)(=O)c2ccc(N)cc2)nc(C)c1Br` to `CC(=O)Nc1ccc(OC(=O)c2ccccc2O)cc1`, the “activity change, negative = inhibition” value falls from -4.3% to -19.2%.

First: Cc1c(O)c(=O)ccn1C
Second: O=[n+]1ccn([O-])c2ccccc21
The “activity change, negative = inhibition” value of the first is lower: -4.57% for the first, 11.5% for the second.

First: CCCCCCCCCCCCCCCC(=O)OC[C@H](COP(=O)([O-])OCC[N+](C)(C)C)OC(=O)CCCCCCCCCCCCCCC
Second: CCCCCCCCCCCCCCCCCCCCCC(=O)Nc1ccn([C@@H]2O[C@H](CO)[C@@H](O)[C@@H]2O)c(=O)n1
The “activity change, negative = inhibition” value of the first is lower: 0.775% for the first, 13.8% for the second.

First: COC(=O)[C@@H](N)CS
Second: CC(C)[C@@H](N)C(=O)O
The “activity change, negative = inhibition” value of the first is higher: 15% for the first, 2.54% for the second.

Compared with `O=C(O)C1=C(CSc2nnnn2CS(=O)(=O)O)CS[C@@H]2[C@H](NC(=O)[C@H](O)c3ccccc3)C(=O)N12`, `Cc1cc(=O)c(C(=O)N[C@@H](C(=O)N[C@@H]2C(=O)N3C(C(=O)O)=C(CSc4nnnn4C)CS[C@H]23)c2ccc(O)cc2)c[nH]1` is lower in “activity change, negative = inhibition” value: 5.13% for the first, -17.7% for the second.

Compared with `COc1ccc(/C=C/C(=O)O)cc1`, `O=C(O)/C=C/c1ccccc1` is lower in “activity change, negative = inhibition” value: 18.6% for the first, 1.01% for the second.

Compared with `CCC(C(=O)NC(N)=O)c1ccccc1` (stereo not drawn), `CCCCC(O)c1ccccc1` (stereo not drawn) is lower in “activity change, negative = inhibition” value: 10.2% for the first, -10.1% for the second.

Going from `COc1cc2c(cc1OC)[C@@H](c1ccccc1)CN(C)CC2` to `CC1CC(OC(=O)C(O)c2ccccc2)CC(C)(C)C1` (stereo not drawn), the “activity change, negative = inhibition” value rises from -17.4% to 7.89%.

Compared with `C[C@H](CCCC(C)(C)O)[C@H]1CC[C@H]2[C@@H]3CC=C4C[C@@H](O)CC[C@]4(C)[C@H]3CC[C@]12C`, `CC(C)(C)NCC(O)CSc1nc(-c2ccc(C(N)=O)s2)cs1` (stereo not drawn) is lower in “activity change, negative = inhibition” value: 9.9% for the first, -10% for the second.

Going from `CC(=O)Oc1cccc2c1C(=O)c1c(OC(C)=O)cc(C(=O)O)cc1C2=O` to `O=C(O)COc1ccccc1/C=N/NC(=O)c1ccncc1`, the “activity change, negative = inhibition” value rises from -4.81% to 29.5%.

First: CCN(CC)C(=S)S
Second: CNC(=O)c1c(I)c(C(=O)NCC(=O)Nc2c(I)c(C(=O)O)c(I)c(C(=O)NCCO)c2I)c(I)c(N(C)C(C)=O)c1I
The “activity change, negative = inhibition” value of the first is higher: 13% for the first, 3.48% for the second.

Going from `CC1(C)C(\C=C/C=C\C=C/C=C2/N(CCCCS(=O)(=O)O)c3ccc4ccccc4c3C2(C)C)=[N+](CCCCS(=O)(=O)[O-])c2ccc3ccccc3c21` to `C=CC1=C(C(=O)O)N2C(=O)[C@@H](NC(=O)/C(=N\O)c3csc(N)n3)[C@H]2SC1` (stereo in doubt), the “activity change, negative = inhibition” value falls from 0.325% to -3.52%.

With `C[N@+]12CCCC[C@@H]1CCC(=C(c1cccs1)c1cccs1)C2` the Potency was 2.24 µM (active).
For `CSc1nc2cc(Oc3cccc(Cl)c3Cl)c(Cl)cc2[nH]1`, the Potency was 31.6 µM (active).
For `CCN(CC)CCOCCOC(=O)C(CC)(CC)c1ccccc1`, the Potency was 14.1 µM (active).
In the case of `O=C1CCC(c2ccccc2)(C2CCN(Cc3ccccc3)CC2)C(=O)N1` (stereo not drawn), the Potency is reported as 14.1 µM (active).
In the case of `CC(C)NCC(O)COc1ccccc1-n1cccc1` (stereo not drawn), the Potency is reported as 14.1 µM (active).
With `CCCCCCCCCc1ccc(OCCOCCO)cc1` the Potency was 14.1 µM (active).
In the case of `CC(CCc1ccc(O)cc1)NCC(O)c1ccc(O)cc1` (stereo not drawn), the Potency is reported as 1.78 µM (active).

Compared with `CN[C@@H]1[C@@H](O)[C@@H](O[C@@H]2[C@@H](O)[C@H](OC3OC(CN)=CCC3N)[C@@H](N)C[C@H]2N)OC[C@]1(C)O` (stereo partly drawn), `CCCCC[C@H](O)/C=C/[C@H]1[C@H](O)CC(=O)[C@@H]1CCCCCCC(=O)O` is higher in “activity change, negative = inhibition” value: 4.76% [at 20.6 µM] for the first, 22.1% [at 20.6 µM] for the second.

`CNCC(O)c1ccc(OC(=O)C(C)(C)C)c(OC(=O)C(C)(C)C)c1` (stereo not drawn) was tested, and the “activity change, negative = inhibition” value was -7.91% [at 20.6 µM].

Reference: PubChem BioAssay (NCATS)
